Compound activity deposited in PubChem by National Center for Advancing Translational Sciences (NCATS).
DRD3 agonist – D3 dopamine receptor (human) agonism; D3R DiscoveRx beta-arrestin cells, luminescence, 90 min; max activation, %; hit rate 0.58% among 410,000; AID 652048; in the data active means max activation above about 30%; further: 0% is about no effect
Target sequence (P35462 whole entry, looked up): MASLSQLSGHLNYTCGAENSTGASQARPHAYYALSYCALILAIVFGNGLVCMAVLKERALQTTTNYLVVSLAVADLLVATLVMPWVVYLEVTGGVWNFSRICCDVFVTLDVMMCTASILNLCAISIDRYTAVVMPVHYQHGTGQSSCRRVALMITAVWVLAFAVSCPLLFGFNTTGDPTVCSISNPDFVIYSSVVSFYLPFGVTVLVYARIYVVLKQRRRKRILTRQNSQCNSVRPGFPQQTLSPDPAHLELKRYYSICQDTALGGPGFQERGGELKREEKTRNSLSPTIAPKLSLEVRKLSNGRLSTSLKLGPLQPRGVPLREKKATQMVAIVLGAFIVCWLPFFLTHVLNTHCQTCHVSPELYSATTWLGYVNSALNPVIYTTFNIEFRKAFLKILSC
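Agonist mode: compounds and dopamine controls were applied to plated cells for 90 min at 37 degrees C after an overnight attachment at 1500 cells/well. Luminescent read-out followed 30 - 60 minutes at room temperature with DiscoveRx detection reagent.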
DRD3 antagonist – antagonists of human D3 dopamine receptor | D3R cells, DiscoveRx beta-arrestin luminescence, antagonist mode; active compounds read low | max response, negative = inhibition, % | hit rate 2.5% among 360,000; in the data active means max response below about -50%; inconclusive means no clear call, values can overlap the other calls; further: on the % scale 0 is the no-effect control and ±100 the full control effect
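Cells plated overnight at 1500 cells/well, then exposed to library compounds with dopamine controls for 90 minutes at 37 degrees C. DiscoveRx reagent added for 30–60 minutes at room temperature; luminescence read, quantitative HTS format.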
DT40 TDP1 no CPT – qHTS for Inhibitors of human tyrosyl-DNA phosphodiesterase 1 (TDP1): qHTS in cells in absence of CPT; DT40 Tdp1-/- hTDP1 cells, no CPT, ATP luminescence, 48 h; Potency, µM (titrated, usually from 46.2 µM), for the others: top-dose activity change, negative = growth inhibition, most hits filed as inhibitors; hit rate 15% among 420,000; further: potency means the concentration at half of the fitted maximal effect; on the % scale 0 is the no-effect control and ±100 the full control effect; nearly all actives have a fitted effect of over 55% in size
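Chicken DT40 Tdp1-/- cells complemented with human TDP1, screened without camptothecin (DMSO vehicle only), 400 cells/well. Compounds pin-transferred, cells incubated at 37 °C for at least 48 hr. Growth read as ATP-dependent luminescence (CellTiter-Glo, 30 min at RT).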
ClpP mod – qHTS Assay for Activators of ClpP. ATP-dependent Clp protease proteolytic subunit (Bacillus subtilis (strain 168)), P80244. purified B. subtilis ClpP, FRET peptide cleavage, 20 min. Potency, µM (highest dose often 57.5 µM), inactives show at the top dose activity change, negative = active. hit rate 1.9% among 340,000. AID 651965, 2013; active means well fitted falling curve with a large enough effect; inconclusive means small, poorly fitted or top-dose-only effect; inactive means no such curve, though single readings can be large or run the other way; further: potency means the concentration at half of the fitted maximal effect; the source files actives as falling curves though it sought activators and does not explain the sign; nearly all actives have a fitted effect of over 65% in size
Target sequence (P80244 whole entry, looked up): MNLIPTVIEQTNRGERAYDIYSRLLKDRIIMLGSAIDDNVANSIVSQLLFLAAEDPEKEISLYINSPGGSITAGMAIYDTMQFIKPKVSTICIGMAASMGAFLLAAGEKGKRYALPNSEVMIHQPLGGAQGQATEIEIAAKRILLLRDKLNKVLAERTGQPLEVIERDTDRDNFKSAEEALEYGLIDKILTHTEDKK
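Purified B. subtilis ClpP, 10 microg/mL final in Tris/HCl pH8 with KCl, BSA, glycerol and Tween-20, cleaved an Abz/nitrotyrosine-quenched decapeptide. Fluorescence (ex 320, em 430) was read at 0 and 20 min at room temperature. Delta was normalized to 5.8 microM ADEP and DMSO/no-enzyme controls.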
IL-1B inflam inh – inflammasome signaling inhibition, IL-1 beta readout. hit rate 4.7% among 360,000. THP-1 LPS/ATP IL-1B secretion, AlphaLISA, 16 h; active compounds read low. AID 743279. activity change, % at 57.5 µM; in the data active means activity change below about -50%; inconclusive means mostly about -30% to -49%; further: on the % scale 0 is the no-effect control and ±100 the full control effect
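Secreted IL-1B measured by AlphaLISA bead assay after 16 h compound exposure of THP-1 cells; compounds (final up to 57.5 uM) added 1 h before LPS (250 ng/mL) and ATP (1.25 mM) stimulation; lower signal means less secretion.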
DT40 TDP1 CPT – DT40-hTDP1 cell growth loss with CPT. hit rate 12% among 420,000. chicken DT40 Tdp1-/-;hTDP1 cells + 20 nM CPT, ATP luminescence, 48 h. Potency, µM (top dose mostly 46.2 µM), for inactives: top-dose activity change, negative = growth inhibition, hits mostly inhibitors. AID 686979; further: potency means the concentration at half of the fitted maximal effect; on the % scale 0 is the no-effect control and ±100 the full control effect; nearly all actives have a fitted effect of over 55% in size
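Cell growth measured by CellTiter-Glo luminescence after a minimum 48 h, 37 C compound exposure with 20 nM CPT in Tdp1-knockout DT40 cells stably expressing hTDP1, seeded 400/well; qHTS titration format.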
* hit, by the source's call; i = inactive; ? = inconclusive; nt = not tested or not shown. Rows were chosen to be rich in hits. Some 21% of all compounds tested hit in one or more screens of this group. Unless noted, the call rests on the fitted dose curve; in most records, active means well fitted inhibition curve with a large enough effect; inconclusive means small, poorly fitted or top-dose-only effect; inactive means flat fitted curve, though single readings scatter.

SMILES	DRD3 agonist	DRD3 antagonist	DT40 TDP1 no CPT	ClpP mod	IL-1B inflam inh	DT40 TDP1 CPT
CN(C)c1nc(C(=O)NN)nc(N(C)C)n1	-3	5	-2%	1%	-8	2%
COc1cccc(N(CC(=O)N2CCCC2)S(C)(=O)=O)c1	0	6	-9%	1%	0	-1%
COc1ccc(S(=O)(=O)NC2CC(=O)N(c3cccc(F)c3)C2)cc1OC (stereo not drawn)	4	2	?	1%	14	?
CC(=O)NC1C(OC2OC(CC(O)C3OC([N+]4=CCC(=O)NC4=O)C(O)C3O)C(O)C(O)C2NC(=O)/C=C/CCCCCCCCC(C)C)OC(CO)C(O)C1O (stereo not drawn)	nt	nt	0.09µM*	nt	nt	0.11µM*
Cc1nn(CC(=O)N2CCOCC2)c(=O)c2ccccc12	-4	8	-2%	-3%	-2	9%
CC(=O)c1ccc(-c2cccc([C@H]3[C@@H]4C=CC[C@@H](C)[C@@H]4C(=O)N3Cc3ccccc3)c2)cc1	-35	-11	13µM*	2%	-20	10µM*
OCCCc1nc2ccccc2[nH]1	-7	17	0%	nt	-2	4%
Cc1cc(C)c(CN2CCN(CCCn3cnc(C(=O)Nc4ccc(C)c(C)c4)n3)CC2)c(C)c1	14	46	15µM*	0%	?	?
O=C(CN1CCCC1)NCC12CC3CC(CC(C3)C1)C2	-35	-19	-19%	1%	-14	-22%
O=C(Nc1ccc(Br)cc1)C1CCN(S(=O)(=O)c2cccc3nsnc23)CC1	-5	nt	-21%	2%	nt	?
CCOC(=O)[C@]12CCC=C1N(Cc1cccc3ccccc13)C(=O)[C@H](CC(=O)NCCc1ccccc1OC)C2	-1	5	18µM*	-10%	?	?
Cc1onc(-c2ccccc2Cl)c1C(=O)c1ccccc1	2	-9	?	nt	nt	-9%
O=C(NC1CCN(C(=O)N2c3ccccc3Sc3ccccc32)CC1)c1ccccc1Cl	-3	-17	23µM*	-3%	-59*	?
COc1cccc2c1Oc1cc([N+](=O)[O-])cc(N(C)C(C)=O)c1C=C2	-3	8	21µM*	nt	2	?
CCn1c(=O)c2sccc2n2c(CCCC(=O)N3CCN(c4cc(Cl)ccc4C)CC3)nnc12	21	nt	8.2µM*	-1%	nt	12µM*
O=c1c(Cc2ccc(F)cc2)c(O)ccn1CCCN1CCOCC1	-1	5	-4%	-1%	0	-4%
COc1cccc(N2CCN(C(=O)c3cc4c(=O)n(Cc5cccnc5)ccc4nc3C)CC2)c1	8	nt	-24%	-29%	nt	-11%
CCCCN1C(=O)/C(=C(/C#N)C(=O)N2CCCC2)c2ccccc21	-5	-9	21µM*	-4%	9	16µM*
Nc1ccn(C2CCCCO2)c(=O)n1 (stereo not drawn)	6	5	-6%	nt	3	0%
O=C(O)c1cc([N+](=O)[O-])ccc1Oc1ccccc1	4	15	1%	-3%	18	2%
Cc1cc[n+](CCC2CCCCC2)c2ccccc12	nt	nt	0.89µM*	4%	nt	1.3µM*
O=c1ccn([C@@H]2O[C@H](CNCc3ccc(-c4cc(C(F)(F)F)ccc4Cl)o3)[C@@H](O)[C@H]2O)c(=O)[nH]1	-39	-16	?	2%	-13	?
O=C(/C=C/c1ccccc1)NC(NC(=S)Nc1ccc(C(=O)O)cc1)C(Cl)(Cl)Cl (stereo not drawn)	-4	-12	-7%	0%	14	-5%
COc1cc(Cl)c(CN2CCCC(CO)(Cc3ccccc3F)C2)cc1OC (stereo not drawn)	0	9	?	nt	?	-6%
CC(=O)Nc1ccc(SCC(=O)Nc2ccccc2-c2ccccc2)cc1	-21	1	23µM*	2%	25	?
SMILES	DRD3 agonist	DRD3 antagonist	DT40 TDP1 no CPT	ClpP mod	IL-1B inflam inh	DT40 TDP1 CPT
O=C(NC(Nc1ncc(S(=O)(=O)c2ccc([N+](=O)[O-])cc2)s1)(C(F)(F)F)C(F)(F)F)c1ccc(Cl)cc1	2	-17	15µM*	0%	-76*	?
COc1ccc2c(c1)c1c(c(=O)n(-c3ccc(OC)c(OC)c3)c(=O)n1Cc1ccccc1C)n2C	-1	nt	-1%	?	nt	-1%
O=C(NCc1ccccc1F)c1ccc(S(=O)(=O)Nc2cccc(C(F)(F)F)c2)cc1	-1	-20	?	-2%	-19	-21%
Cc1cccc2sc(N(CCN(C)C)C(=O)c3ccc4c(c3)OCCO4)nc12	-19	nt	?	-5%	nt	?
O=S(=O)(c1cc(C(F)(F)F)ccc1Cl)N1CCN(c2ncnc3ccccc23)CC1	5	34	2.1µM*	2%	-16	2.1µM*
CCOC(=O)CCCCCC(=O)Nc1ccc2c(c1)C(=O)N([C@@H](C)CO)C[C@H](C)[C@H](CN(C)C(=O)NC(C)C)OCCCC[C@H](C)O2	-3	-17	-14%	-8%	3	-4%
COc1ccc(C(=O)N(Cc2sccc2C)C2CCS(=O)(=O)C2)cc1Cl (stereo not drawn)	-15	nt	18µM*	2%	nt	?
O=C(c1cc(Sc2ccc(Cl)cc2)nc2ccccc12)N1CCN(c2ccccn2)CC1	1	3	?	-5%	-7	?
CC1C(=O)N(Cc2cn(CC3CCCCC3)nn2)CCS(=O)(=O)N1Cc1ccc(-c2ccccc2)cc1 (stereo not drawn)	-8	-16	15µM*	0%	-18	23µM*
Cc1ccc(/C=c2\sc3nc(-c4cccnc4)nn3c2=O)cc1	-8	0	29µM*	14µM*	0	?
O=C(O)CSc1nnc(-c2cccs2)n1-c1ccc(Cl)cc1	1	-6	29µM*	-18%	-7	?
O=c1c(Cl)c(NCCO)ncn1-c1ccccc1	5	5	-4%	28µM*	-1	7%
O=c1ccc(/C=C/c2ccccc2)nn1Cc1ccccc1	9	14	-27%	28µM*	-20	-21%
O=C(CCCCn1c(=O)c2ccccc2n(Cc2ccc(Cl)cc2)c1=O)NCc1ccco1	-11	20	16µM*	-10%	9	?
O=C(c1ccc(Br)o1)N1CCN(Cc2ccccc2Cl)CC1	-11	3	?	0%	-20	?
CCCN=C(N)/C(C(=O)OCC)=C(\O)c1ccc(OC)cc1	7	12	-9%	-1%	-9	-10%
CC(C)C[C@@H](CNCC(=O)[C@H](CC(C)C)NC(=O)c1[nH]cnc1C(=O)N[C@@H](C)CN)NC(=O)c1nc[nH]c1C(=O)N[C@@H](CC(=O)O)C(=O)O	17	-15	-3%	0%	-55*	-16%
O=C(Nc1cc(Cl)cc(Cl)c1)C1CCC(=O)N1Cc1ccccc1Cl (stereo not drawn)	-4	6	?	0%	?	23µM*
Cc1ccc(CNC(=O)c2sc3ncnc(N(C)C4CCCCC4)c3c2C)cc1	4	nt	26µM*	?	nt	?
O=C(Nc1nc2ccccc2s1)c1ccc([N+](=O)[O-])o1	-9	-22	8.2µM*	2%	-68*	15µM*
Cc1cc(N2CCCC2)c(F)cc1/C=C\[N+](=O)[O-]	-2	-7	?	-1%	-68*	23µM*
CC1CCCN(Cc2nc3c(c(=O)n(C)c(=O)n3C)n2CCCc2ccccc2)C1 (stereo not drawn)	5	-4	18µM*	-2%	-2	21µM*
O=C(Nc1ccc(-n2cccc2)cc1)C1CC1	-9	-8	9.2µM*	nt	0	9.2µM*
